According to paper PMC4552634, “A New Set of Chemical Starting Points with Plasmodium falciparum Transmission-Blocking Potential for Antimalarial Drug Discovery” (PLoS ONE, 2015):
Like-named read-outs stand apart in the source and are kept apart here. Among all 13,000 compounds or so, about 3,200 (25%) showed an effect of 50% or more. The list shows a part of the results.

System: P. falciparum stage V gametocytes
Parameters: BacTiter-Glo ATP luminescence viability of purified stage V gametocytes in 384-well plates, per cent inhibition versus DMSO
Settings: 48 h, 5 µM, inhibitor

Row | Compound | % Inhibition [%] | % Inhibition (% Inhibition) [%]
1 | CCOC(=O)c1ccc(OCc2ccc(-c3ccccc3)cc2)cc1 [TCMDC-131397] | 4.826 | –
2 | CCCc1ccc(NC(=O)c2ccc(CN3CCCN(Cc4cccc(O)c4)CC3)cc2)cc1 [TCMDC-136421] | 2.458 | –
3 | COc1cc(Cc2cnc(N)nc2N)ccc1OCc1ccc(-c2ccccc2C#N)cc1 [TCMDC-138638] | -1.728 | –
4 | COc1ccc(Br)cc1/C=C/C(=O)Nc1cccc(C2CCN(C)CC2)c1 [TCMDC-133709] | 17.69 | –
5 | Cc1ccc(C)c2c1[nH]c1ccc(C3=NCCN3)cc12 [TCMDC-137683] | 24.52 | –
6 | COc1ccc(NC(=O)Nc2cc(C)nc3cccnc23)cc1Cn1ccnc1 [TCMDC-140647] | -24.24 | –
7 | O=C(CC(=O)Nc1cc(Cl)cc(Cl)c1)Nc1cc(Cl)cc(Cl)c1 [TCMDC-124303] | 1.845 | –
8 | COc1ccc(-c2nc(NC(=O)Cc3ccc(OC)c(OC)c3)sc2C)cc1 [TCMDC-123619] | 10.74 | –
9 | CC(C)c1sc(N2CCN(C)CC2)nc1C(=O)NCCc1ccc(Cl)c(Cl)c1 [TCMDC-134295] | 11.7 | –
10 | COC(=O)c1cccc(CNCc2cccc(-c3cccc(-c4nc5cccc(C)c5[nH]4)c3)c2)c1.O=C(O)C(F)(F)F [TCMDC-132946] | 7.725 | –
11 | Cc1ccc(Nc2nc3cc(N(C)c4ccnc(Nc5cccc(CS(C)(=O)=O)c5)n4)ccc3o2)cc1 [TCMDC-141956] | -42.21 | –
12 | CC1(C)N=C(N)N=C(N)N1c1ccc(I)cc1 [TCMDC-124271] | 5.763 | –
13 | N#Cc1ccc2c(c1)CCN(CCC1CCC(NC(=O)c3cc4cccc([N+](=O)[O-])c4[nH]3)CC1)C2 (stereo not shown) [TCMDC-139188] | 23.84 | –
14 | COc1ccc(CN2CCCN(Cc3cccc(NC(=O)c4ccc5ccccc5c4)c3)CC2)cc1 [TCMDC-141853] | -65.02 | –
15 | CC1(C)N=C(N)N=C(N)N1OCCSc1ccccc1 [TCMDC-131670] | -8.546 | –
16 | CC[C@H]1CN2CC[C@@H]1C[C@H]2[C@H](O)c1cc(N2CCSCC2)nc2ccc(OC)cc12 [TCMDC-141424] | 79.98 | –
17 | COc1cccc(C2(C)CCN(CCCCNC(=O)c3ccc(NC(=O)c4ccc(Cl)cc4)cc3)CC2)c1 [TCMDC-138368] | -18.96 | –
18 | Cc1nnsc1C(=O)Nc1ccc(-c2cccc(-c3nc4ccc(C(F)(F)F)cc4[nH]3)c2)cc1 [TCMDC-137085] | 34.28 | –
19 | Cc1cccc2[nH]c(-c3cccc(-c4cccc(NC(=O)c5ccc(C(N)=O)cc5)c4)c3)nc12 [TCMDC-132192] | -7.489 | –
20 | COc1cc(F)c2nccc([C@@H](O)CN3CCC(NCc4cc5c(cc4F)OCCO5)CC3)c2c1 [TCMDC-141570] | 69.54 | –
21 | CN1CCN(c2ccc(-c3cccc(NC(=O)c4cccc(Cl)c4)c3)nn2)CC1 [TCMDC-125348] | 20.42 | –
22 | OC1(c2ccccc2)CCN(Cc2cccc(-c3c[nH]c4nc(NC5CCCC5)ncc34)c2)C1 (stereo not drawn) [TCMDC-133775] | -50.17 | –
23 | CC1(C)CCCC(=Cc2ccc(Br)cc2)C1(O)Cn1ccnc1 (stereo not shown) [TCMDC-125214] | 19.91 | –
24 | COc1cccc(C2CCN(CCCCNC(=O)c3ccc(NC(=O)c4ccc(Cl)cc4)cc3)CC2)c1 [TCMDC-138312] | 21.15 | –
25 | N#CCSc1nnc(-c2ccccc2)c2ccccc12 [TCMDC-123867] | 67.4 | –

Row | Compound | % Inhibition [%] | % Inhibition (% Inhibition) [%]
26 | Clc1ccc(CNc2ccnc(NCc3cccnc3N3CCCC3)n2)c(Cl)c1 [TCMDC-135112] | 11.98 | –
27 | O=C(Nc1cccc(-c2nn3ccccc3c2-c2ccnc(Nc3ccc(-c4cc[nH]n4)cc3)n2)c1)c1c(F)cccc1F [TCMDC-135915] | -3.577 | –
28 | CC(Nc1ncc(-c2ccsc2)c(-c2nccs2)n1)c1ccc2c(c1)OCCO2 (stereo not shown) [TCMDC-125367] | -15.14 | –
29 | Nc1nccc2ccc(Oc3ccncc3)cc12 [TCMDC-136517] | 51.03 | –
30 | FC(F)(F)c1ccc2nccc(NN=Cc3ccccc3)c2c1 [TCMDC-142024] | -3.615 | –
31 | CCCC(=O)NC(c1ccc(C(C)C)cc1)c1ccc2cccnc2c1O (stereo not shown) [TCMDC-123884] | 62.61 | –
32 | CCCCn1c(SC(C)C)nc2c(c1=O)C1(CCCCC1)Cc1ccccc1-2 [TCMDC-123893] | -5.467 | –
33 | Nc1ncc(-c2cccc(F)c2)cc1-c1nc2ccc(F)cc2[nH]1 [TCMDC-133132] | -10.73 | –
34 | Cc1ccc(C)c(NC(=O)NC2CCN(c3ccnc(Nc4ccc(F)cc4)n3)C2)c1 (stereo not drawn) [TCMDC-133601] | -9.129 | –
35 | Cc1cccc2[nH]c(-c3ccc(-c4ccc(CNCCN5CCNCC5)cc4)s3)nc12 [TCMDC-132870] | 77.87 | –
36 | CCCc1cc2c3c(N)nc(N)nc3ccc2n1CC [TCMDC-137946] | 108 | –
37 | COc1ccc2nccc([C@@H](O)CN3CCC(NCc4nc5c(cc4Cl)SCC(=O)N5)C(F)C3)c2c1 (stereo partly shown) [TCMDC-141679] | – | -19.09
38 | COc1ccc2nc(C)cc(NN=Cc3cccc(F)c3)c2c1 [TCMDC-142084] | 32.42 | –
39 | CC(C)CNC(=O)c1ccnc(-c2ccc(CNCCCc3ccccc3)cc2)c1 [TCMDC-134252] | -3.007 | –
40 | Fc1cccc(COc2ccc(Nc3ncnc4sc(C#CCNC5CCC5)cc34)cc2Cl)c1 [TCMDC-138785] | 4.873 | –
41 | Cc1[nH]c(C)c(-c2ccc(-c3ccc(OC(F)(F)F)cc3)cc2)c(=O)c1Br [TCMDC-134726] | 85.61 | –
42 | CC(C)CCNC(=O)C1Cc2c([nH]c3ccc(Br)cc23)C2(CCN(CCc3ccccc3)CC2)N1 (stereo not shown) [TCMDC-141179] | 47.91 | –
43 | O=C(Nc1ccc(OC2CCN(Cc3ccsc3)CC2)c(Cl)c1)c1cccs1 [TCMDC-133740] | -2.262 | –
44 | CCC(=C(CC)c1ccc(O)c(CNC2CCCCC2)c1)c1ccc(O)c(CNC2CCCCC2)c1 [TCMDC-137481] | 84.66 | –
45 | Cc1ccc(CNC(=O)[C@H](CCCN)Nc2cc(C)nc(Nc3ccccc3)n2)cc1 [TCMDC-134744] | 61.85 | –
46 | CCCn1cc2c(ccc3nc(N)nc(N)c32)n1 [TCMDC-137858] | 22.58 | –
47 | O=C(Nc1ccc(-c2cccc(-c3nc4ccccc4[nH]3)c2)cc1)Nc1ccc(Cl)c(Cl)c1 [TCMDC-133284] | -10.68 | –
48 | CCn1ncc(Cl)c1CN(C)S(=O)(=O)c1ccc2ccccc2c1 [TCMDC-124904] | 17.76 | –
49 | O=C(Nc1ccc(-c2cccc(-c3nc4ccc(C(F)(F)F)cc4[nH]3)c2)cc1)c1ccoc1 [TCMDC-136845] | 54.13 | –
50 | COc1ccccc1NC(=O)Nc1ccc(-c2ccc(-c3nc4ccc(C(F)(F)F)cc4[nH]3)cc2)cc1 [TCMDC-133202] | -7.674 | –

Row | Compound | % Inhibition [%] | % Inhibition (% Inhibition) [%]
51 | CC(C)(C)NS(=O)(=O)c1cc(C(=O)N2CCC(CCN3CCC(C(=O)c4ccc(F)cc4)CC3)(c3cccc(F)c3)CC2)c(Cl)cc1F [TCMDC-135885] | 79.72 | –
52 | COc1ccc(CNC(=O)Nc2cccc(-c3csc(N=C(N)N)n3)c2)cc1 [TCMDC-139554] | 8.01 | –
53 | CN1CCC(N2CCN(Cc3cccc(-c4ccc(-c5nc6ccccc6[nH]5)cc4)c3)CC2)CC1 [TCMDC-133850] | 29.34 | –
54 | COc1ccc(NC(=O)NC2CCN(c3ccnc4ccccc34)C2)cc1 (stereo not shown) [TCMDC-133575] | 3.669 | –
55 | Clc1ccc2c(NCCNc3ccnc4cc(Cl)ccc34)ccnc2c1 [TCMDC-137882] | 57.8 | –
56 | CCn1nc(C(=O)NC2CCOc3ccccc32)c2ccccc2c1=O (stereo not drawn) [TCMDC-124816] | 60.74 | –
57 | CS(=O)(=O)N(CC(O)Cn1c2ccc(Cl)cc2c2cc(Cl)ccc21)c1ccccc1 (stereo not shown) [TCMDC-124039] | 35.36 | –
58 | COc1ccc(C(=O)C2CC2CN(C)CC(O)c2cc(C)c(OC)cc2C)cc1 (stereo not shown) [TCMDC-136800] | 56.77 | –
59 | CCSc1nc2sc3c(c2c(=O)n1-c1ccccc1)CCN(C)C3 [TCMDC-123852] | 14.1 | –
60 | Cc1nn(-c2ccccc2)nc1C(=O)N(Cc1ccc(-c2ccc(CNCCc3ccc(S(C)(=O)=O)cc3)cn2)cc1)C(C)CN(C)C (stereo not shown) [TCMDC-141524] | 25.84 | –
61 | COc1ccc2nccc([C@@H](O)CN3CCC(NCc4nc5cc(F)c(F)cc5[nH]4)CC3)c2c1 [TCMDC-140665] | 66.97 | –
62 | O=C(Nc1ccc2c(c1)CCCN2S(=O)(=O)c1cccs1)c1cc([N+](=O)[O-])ccc1Cl [TCMDC-125153] | 96.55 | –
63 | CCOc1cc2ncnc(Nc3ccc(OCc4ccccc4Br)c(OC)c3)c2cc1OCC [TCMDC-131938] | -6.786 | –
64 | Cc1cccc2[nH]c(-c3ccc(-c4ccc(CN5CCN(CCO)CC5)cc4)s3)nc12 [TCMDC-133027] | 2.277 | –
65 | Fc1ccc2c(NN=Cc3ccccc3F)ccnc2c1 [TCMDC-142018] | 101.1 | –
66 | CN(C)CCOc1ccc(N2CCN(CCCCNC(=O)c3ccc(/C=C/c4cc(Cl)cc(Cl)c4)cc3)CC2)cc1 [TCMDC-138290] | 45.55 | –
67 | COc1ccc2c(c1)ncn2-c1cc(OCc2ccncc2Br)c(C(N)=O)s1 [TCMDC-138876] | 39.96 | –
68 | Cc1cccc2[nH]c(-c3ccc(-c4ccc(CNCc5ccc(CN)cc5)cc4)cc3)nc12 [TCMDC-132813] | 65.29 | –
69 | O=c1cc(NCCC(CNCc2cc3ccccc3o2)NCc2cc(Br)cc(Br)c2)[nH]c2ccccc12 (stereo not shown) [TCMDC-140345] | 70.19 | –
70 | N=C1NC(=O)C(=Cc2cn(-c3ccccc3)nc2-c2cccc(S(=O)(=O)N3CCCC3)c2)S1 [TCMDC-123756] | 0.418 | –
71 | Cc1cccc2[nH]c(-c3cccc(-c4ccc(NC(=O)CC5NC(=O)c6ccccc65)cc4)c3)nc12 (stereo not drawn) [TCMDC-137094] | -30.82 | –
72 | C=C[C@H]1CN2CC[C@H]1C[C@@H]2[C@@H](O)c1ccnc2ccccc12 [TCMDC-123933] | 7.627 | –
73 | OC(CNc1ccnc(Nc2cccc(Cl)c2)n1)c1cccc(F)c1 (stereo not drawn) [TCMDC-136573] | -70.46 | –
